This is an account of results in PubChem BioAssay (NCATS).

Inconclusive results are not listed. Unmarked numbers belong to inactive results. Calls come from the whole dose curve; as a rule, active = well fitted inhibition curve with a large enough effect; inconclusive = small, poorly fitted or top-dose-only effect; inactive = flat fitted curve, though single readings scatter.

Sequence of Luciferin 4-monooxygenase (Photinus pyralis) (P08659 whole entry, looked up): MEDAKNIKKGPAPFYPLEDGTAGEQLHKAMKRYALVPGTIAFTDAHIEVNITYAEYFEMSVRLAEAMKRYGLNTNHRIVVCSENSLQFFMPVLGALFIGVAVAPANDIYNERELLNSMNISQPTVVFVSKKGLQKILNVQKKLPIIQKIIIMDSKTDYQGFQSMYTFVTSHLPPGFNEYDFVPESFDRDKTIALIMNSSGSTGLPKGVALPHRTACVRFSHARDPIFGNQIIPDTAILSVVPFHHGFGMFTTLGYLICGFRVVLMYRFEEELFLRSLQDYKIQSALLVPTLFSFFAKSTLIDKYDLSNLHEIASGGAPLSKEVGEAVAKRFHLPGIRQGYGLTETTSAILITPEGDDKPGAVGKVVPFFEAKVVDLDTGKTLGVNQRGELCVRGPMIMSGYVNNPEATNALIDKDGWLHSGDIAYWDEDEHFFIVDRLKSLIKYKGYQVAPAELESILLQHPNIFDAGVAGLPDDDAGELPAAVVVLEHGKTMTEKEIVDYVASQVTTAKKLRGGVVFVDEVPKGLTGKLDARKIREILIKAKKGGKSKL

This experiment concerns the target Luciferin 4-monooxygenase (Photinus pyralis) (UniProt P08659). Description: Biochemical firefly luciferase enzyme assay for NPC (AID 624030).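 Note: purified P. pyralis luciferase at 10 nM with luciferin and ATP substrate; 0% = DMSO and -100% = full luciferase inhibition by PTC124 control; nearly all actives have a fitted effect of over 70% in size.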 As to conditions: purified P. pyralis luciferase, luminescence, 5 min; series mostly up to 58.6 µM; activity change, negative = inhibition: at the top concentration. The procedure, abridged: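 Counter-screen for direct inhibition of the luciferase enzyme by approved-drug library compounds, run at 10 nM enzyme in 50 mM Tris acetate (final). Luminescence was read within 5 min of enzyme-buffer addition and normalized to PTC124 versus DMSO (0%).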
Turning to `CC1NC(=O)C(N)CNC(=O)C(C2CCN=C(N)N2)NC(=O)/C(=C/NC(N)=O)NC(=O)C(CNC(=O)CC(N)CCCN)NC1=O` (stereo not given), the “activity change, negative = inhibition” value is 9.29% [at 24.9 µM].

Take `CO/N=C(\C(=O)N[C@@H]1C(=O)N2C(C(=O)OCOC(=O)C(C)(C)C)=C(C)CS[C@H]12)c1csc(N)n1`: the “activity change, negative = inhibition” value was 1.8%.

As to `COc1cc2c(cc1OC)[C@@H](Cc1cc(OC)c(OC)c(OC)c1)[N@+](C)(CCCOC(=O)CC/C=C/CCC(=O)OCCC[N@+]1(C)CCc3cc(OC)c(OC)cc3[C@H]1Cc1cc(OC)c(OC)c(OC)c1)CC2`, the “activity change, negative = inhibition” value is 4.86%.

As for `[2H]c1c([2H])c([2H])c2c([nH]c(=S)n2C2CCN(CCCC(=O)c3ccc(F)cc3)CC2)c1[2H]`, the “activity change, negative = inhibition” value is -10.2%. For `Cc1c(N)nc([C@@H](CC(N)=O)NC[C@H](N)C(N)=O)nc1C(=O)N[C@H](C(=O)N[C@@H](C)[C@@H](O)[C@@H](C)C(=O)N[C@H](C(=O)NCCc1nc(-c2nc(C(=O)NCCCN[C@H](C)c3ccccc3)cs2)cs1)[C@H](C)O)[C@@H](O[C@H]1O[C@@H](CO)[C@H](O)[C@@H](O)[C@H]1O[C@H]1O[C@@H](CO)[C@@H](O)[C@H](OC(N)=O)[C@H]1O)c1cnc[nH]1` the value was 1.68%.

For `CC(=O)SC1CC2=CC(=O)CCC2(C)C2CCC3(C)C(CCC34CCC(=O)O4)C12` (stereo not given), the “activity change, negative = inhibition” value was -6.55%. For `CC(C)C[C@@H](NC(=O)[C@@H](COC(C)(C)C)NC(=O)[C@H](Cc1ccc(O)cc1)NC(=O)[C@@H](CO)NC(=O)[C@@H](Cc1c[nH]c2ccccc12)NC(=O)[C@@H](Cc1cnc[nH]1)NC(=O)[C@@H]1CCC(=O)N1)C(=O)N[C@H](CCCN=C(N)N)C(=O)N1CCC[C@H]1C(=O)NNC(N)=O` the value was 1.2%; for `CN(Cc1ccc(C(C)(C)C)cc1)c1cccc2ccccc12`, -0.503%. Next, `CC(=O)OCC(=O)C1(O)CCC2C3CCC4=CC(=O)CCC4(C)C3C(O)CC21C` (stereo not given): -5.54%; `C/C=C1\NC(=O)[C@H]2CSSCC/C=C\[C@H](CC(=O)N[C@H](C(C)C)C(=O)N2)OC(=O)C(C(C)C)NC1=O` (stereo not given in full): -3.53%. Next, `COc1cc([C@@H]2c3cc4c(cc3[C@@H](O[C@@H]3O[C@H]5CO[C@H](C)O[C@H]5[C@H](O)[C@@H]3O)[C@H]3COC(=O)[C@H]23)OCO4)cc(OC)c1OP(=O)(O)O`: -0.911%; `O=C(O)/C=C(/CC(=O)O)C(=O)O`: -5.89%.

`CC(C)(S)C(=O)N[C@H](CS)C(=O)O`: the “activity change, negative = inhibition” value was -0.889%. For `CCCCCCC(O)C/C=C\CCCCCCCC(=O)O` (stereo not given) the value was -13.6%; for `CC(=O)NC(CCC(N)=O)C(=O)O` (stereo not given), -2.92%; for `C/C=C(/CC[C@@H](C)[C@H]1CCC2C3=CC[C@H]4[C@H](C)[C@@H](O)CC[C@]4(C)C3CC[C@@]21C)C(C)C` (stereo not given in full), 0.561%.

Consider `CC(=O)OCC(=O)[C@@]1(O)[C@H](C)C[C@H]2C3C[C@H](F)C4=CC(=O)C=CC4(C)C3[C@@H](O)CC21C` (stereo not given in full), for which the “activity change, negative = inhibition” value was 0.599%. Turning to `OCC1(O)OC[C@@H](O)[C@H](O)[C@@H]1O` (stereo not given in full), the “activity change, negative = inhibition” value was -0.233%. Next, `CCC(C)C1OC2(C=CC1C)CC1CC(C/C=C(/C)C(OC3CC(OC)C(OC4CC(OC)C(NC(C)=O)C(C)O4)C(C)O3)C(C)/C=C\C=C3\COC4C(O)C(C)=CC(C(=O)O1)C34O)O2` (stereo not given): -9.07%; `CN1C2CCC1CC(NC(=O)n1c(=O)[nH]c3ccccc31)C2` (stereo not given): -1.13%; `CCC[C@@H]1CC(C(=O)NC(C2O[C@H](SC)C(OP(=O)(O)O)[C@H](O)[C@H]2O)[C@H](C)Cl)N(C)C1` (stereo not given in full): -3.85%. For the compound `C[N+]1(C)CCC(OC(=O)CC(O)(c2ccccc2)C2CCCC2)C1` (stereo not given), the “activity change, negative = inhibition” value was 0.887%.

In the case of `C/C(=C(\CCO)SSCC1CCCO1)N(C=O)Cc1cnc(C)nc1N` (stereo not given), the “activity change, negative = inhibition” value is 2.26%.

Take `C=C1C[C@@H]2[C@H]3CCC4=CC(=O)C=C[C@]4(C)[C@@]3(F)[C@@H](O)C[C@]2(C)[C@]1(O)C(=O)COC(C)=O`: the “activity change, negative = inhibition” value is -0.679%. With `C#C[C@@]1(OC(C)=O)CC[C@H]2[C@@H]3CCC4=CC(=O)CC[C@@H]4[C@H]3CC[C@@]21C`, the “activity change, negative = inhibition” value is 0.854%. Next, `CO[C@]1(NC(=O)Cc2cccs2)C(=O)N2C(C(=O)O)=CC(COC(N)=O)S[C@H]21` (stereo not given in full): -6.72%. In the case of `CC(C)=CCC/C(C)=C\CC/C(C)=C\CC/C(C)=C\CC1=C(C)C(=O)c2ccccc2C1=O`, the “activity change, negative = inhibition” value is -5.07%. Take `CC(C)=CCC/C(C)=C\CC/C(C)=C\CC/C=C(\C)CC/C=C(\C)CCC=C(C)C`: the “activity change, negative = inhibition” value is 2.76%. Next, `CC[C@H](C)[C@H](NC(=O)[C@H](CO)NC(=O)[C@H](CC(N)=O)NC(=O)[C@H](CC(C)C)NC(=O)[C@H](Cc1ccc(O)cc1)NC(=O)[C@H](CCCCN)NC(=O)[C@H](CCCCN)NC(=O)[C@@H](NC(=O)[C@H](C)NC(=O)[C@H](CCSC)NC(=O)[C@H](CCC(N)=O)NC(=O)[C@H](CCCCN)NC(=O)[C@H](CCCNC(=N)N)NC(=O)[C@H](CC(C)C)NC(=O)[C@H](CCCNC(=N)N)NC(=O)[C@@H](NC(=O)[C@H](Cc1ccc(O)cc1)NC(=O)[C@H](CC(N)=O)NC(=O)[C@H](CC(=O)O)NC(=O)[C@@H](NC(=O)[C@H](Cc1ccccc1)NC(=O)[C@@H](NC(=O)[C@H](C)NC(=O)[C@H](CC(=O)O)NC(=O)[C@H](CO)NC(=O)[C@@H](N)Cc1c[nH]cn1)C(C)C)[C@@H](C)O)[C@@H](C)O)C(C)C)C(=O)N[C@@H](CC(C)C)C(=O)N[C@@H](CC(N)=O)C(=O)O`: 21.2%; `CCCC(=O)O[C@]1(C(=O)COC(=O)CC)CC[C@@H]2[C@@H]3CCC4=CC(=O)CC[C@]4(C)[C@H]3[C@@H](O)C[C@@]21C`: 54.4%. For `CCN(CC)CCOc1ccc(/C(=C(/Cl)c2ccccc2)c2ccccc2)cc1` the value was 6.1%; for `CO[C@H]1[C@@H](O)[C@H](N)[C@@H](O[C@H]2O[C@@H]([C@H](C)N)CC[C@H]2N)[C@H](O)[C@@H]1N(C)C(=O)CN`, 10.6%; for `O=CC(O)C(O)C(O)C(O)CO` (stereo not given), -0.114%. Next, `CCC[C@H]1C[C@H](C(=O)NC(C(C)Cl)C2O[C@@H](SC)C(OP(=O)(O)O)[C@@H](O)[C@@H]2O)N(C)C1` (stereo not given in full): -0.944%; `CCN(CCO)CCn1c(Cc2ccccc2)nc2c1c(=O)n(C)c(=O)n2C`: -2.58%.

With `C[N+](C)(CCOc1ccccc1)Cc1cccs1` (tested in a mixture with another compound), the “activity change, negative = inhibition” value is -4.67%.

Take `CCCC(=O)O[C@]1(C(=O)COC(=O)CC)[C@@H](C)C[C@H]2[C@@H]3CCC4=CC(=O)C=C[C@@]4(C)[C@@]3(F)[C@H](O)C[C@@]21C`: the “activity change, negative = inhibition” value is -3.09%.

In the case of `CC(=O)CC/C=C(\C)CC/C=C(/C)CC/C=C(\C)CCC=C(C)C`, the “activity change, negative = inhibition” value is -0.539%. For `CO[C@H]1C[C@@H](O[C@@H]2[C@@H](C)O[C@@H](O[C@@H]3/C(C)=C/CC4C[C@@H](C[C@]5(C=C[C@@H](C)[C@H](C6CCCCC6)O5)O4)OC(=O)[C@@H]4C=C(C)[C@@H](O)[C@H]5OC/C(=C\C=C\[C@@H]3C)[C@]54O)C[C@H]2OC)O[C@@H](C)[C@@H]1O` the value was -0.99%.

On to `CCOC(=O)CCC(=O)OC1C(OC2C(C)C(OC3CC(C)(OC)C(O)C(C)O3)C(C)C(=O)OC(CC)C(C)(O)C(O)C(C)C(=O)C(C)CC2(C)O)OC(C)CC1N(C)C` (stereo not given), for which the “activity change, negative = inhibition” value was -1.9%.
